Among all 5,500 compounds or so, about 2,000 (36%) were called active. Roughly 18% stayed inconclusive and do not appear here. Rule as the data show it: active = normalized growth mostly below about 0.91 (no sharp cut-off); inconclusive = no clear call, values can overlap the other calls; inactive = mostly above about 0.92. The list shows a part of the results.
Test: chemical genetic growth profiling, strain panel (AID 1159580);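 also: tested at 20 µM; growth read once vehicle control cultures reached saturation at 30 °C; 1 = growth at the plate median or of vehicle wells; lower values mean less growth of the strain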
Conditions: S. cerevisiae deletion strains, growth OD

Measured: normalized growth

O=C1CC2(CCCC2)C(=O)N1CCNc1nccc(C(F)(F)F)n1
inactive: locus YAL013W, strain DEP1, active compounds read low 1.01 | locus YBR229C, strain ROT2, active compounds read low 0.991 | locus YCL061C, strain MRC1, active compounds read low 0.977 | locus YDL101C, strain DUN1, active compounds read low 0.985 | locus YDR150W, strain NUM1, active compounds read low 1.05 | locus YEL061C, strain CIN8, active compounds read low 1.01 | locus YGR078C, strain PAC10, active compounds read low 0.982 | locus YHR030C, strain SLT2, active compounds read low 0.994 | locus YHR087W, strain rtc3, active compounds read low 1.03 | locus YJL187C, strain SWE1, active compounds read low 0.995 | locus YJR043C, strain POL32, active compounds read low 0.999 | locus YJR075W, strain HOC1, active compounds read low 0.97 | locus YKL190W, strain CNB1, active compounds read low 0.984 | locus YLR039C, strain RIC1, active compounds read low 0.935 | locus YLR058C, strain SHM2 (second series), active compounds read low 0.975 | locus YLR085C, strain ARP6, active compounds read low 0.999 | locus YLR262C, strain YPT6, active compounds read low 0.972 | locus YML094W, strain GIM5, active compounds read low 1 | locus YMR219W, strain ESC1, active compounds read low 0.997 | locus YMR263W, strain SAP30, active compounds read low 1.01 | locus YNL128W, strain TEP1, active compounds read low 0.989 | locus YNL153C, strain GIM3, active compounds read low 1.01 | locus YNL298W, strain CLA4 (second series), active compounds read low 0.964 | locus YNL322C, strain KRE1, active compounds read low 0.993 | locus YNR030W, strain Alg12, active compounds read low 0.986 | locus YPL055C, strain LGE1, active compounds read low 1.03 | locus YPL241C, strain CIN2, active compounds read low 1 | locus YPR135W, strain CTF4, active compounds read low 0.941
